# Experimental data as given in PubChem BioAssay AID1276 (Columbia University Molecular Screening Center, 2008).
# Among all 190,000 compounds or so, about 2,000 (1.1%) were called active. The list comes from a sample in which actives are over-represented; it also holds similar structures and randomly drawn compounds. A number with no mark means an inactive call.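 The calls were made as follows: active = activation above a set limit, based on mean plus 3 SD of controls (cut at about 140% in these data); inconclusive = one replicate above the limit, the other below; inactive = the rest.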
# Test: activators of APP 5'UTR luciferase reporter, primary screen, SH-SY5Y cells (AID 1276)
# Details: SH-SY5Y APP 5'UTR luciferase reporter, luminescence; at 2 µM; hits give high values; zero percent = DMSO vehicle wells
row,Compound,activation
1,COC(=O)c1ccc(NC(=O)c2ccco2)cc1,120%
2,O=C(Nc1ccc2sc3ccccc3c(=O)c2c1)c1ccccc1Cl,221% (active)
3,C=CCO/N=C/C1=C(O)C(C(=O)OC)C(C)(C)CC1=O (stereo not given),7.9%
4,Cc1cc(Br)ccc1NC(=O)C1CCCO1 (stereo not given),-29.7%
5,O=C(O)c1ccc(N/N=C/c2cn(-c3ccccc3)nc2-c2cccs2)cc1,140% (active)
6,CCN(CC)C(=O)CSc1ncnc2c1cnn2-c1ccccc1,15.2%
7,CC(C)CC(=O)NC(=S)NCc1ccccc1,9.6%
8,NC(=O)N1CCc2ccccc21,-5.27%
9,COC(=O)c1cc2n(n1)CCCNC2=O,-7.46%
10,C/C(=N\Nc1nc(Nc2ccccc2)nc(N2CCOCC2)n1)c1cccs1,-7.91%
11,Nc1nc(-c2sc3nc4c(cc3c2N)CCCC4)nc(N2CCOCC2)n1,45.3%
12,O=C(COC(=O)CNS(=O)(=O)c1ccccc1)NC12CC3CC(CC(C3)C1)C2,0.34%
13,O=C(NCCc1ccccc1)c1ccc(OCCOc2ccccc2)cc1,4.18%
14,O=C(CSc1ccc([N+](=O)[O-])cn1)Nc1ccc(N2CCOCC2)c(Cl)c1,-13%
15,O=C(Nc1cccc(-c2nc3ncccc3o2)c1)c1ccco1,-10.6%
16,CSCCC(Nc1nc2ccccc2s1)C(=O)O (stereo not given),-7.07%
17,Cc1noc(C)c1/C=N/Nc1ccc2ccccc2n1,169% (active)
18,O=c1c2c(nc3nc[nH]n13)CCC2,3.94%
19,Cc1ccc(-n2c(C)cc(C(=O)CN3C(=O)C(=O)N(C4CCCC4)C3=O)c2C)cc1,-9.76%
20,c1ccc2[nH]c(-c3nc4ccccc4[nH]3)nc2c1,181% (active)
21,Cc1ccc(N=Cc2c(O)n(-c3nccs3)c(=O)c3ccccc23)c(C)c1,11.8%
22,Cc1nn2cc(-c3ccc(Cl)cc3)cnc2c1Br,208% (active)
23,CC1(C)CC(=O)C=C(N2CCOCC2)C1,6.79%
24,O=C(Cc1ccc(F)cc1)N/N=C/c1ccc2c(c1)OCO2,42.8%
25,CCN(CC)CCNC(=O)c1ccc(NS(=O)(=O)c2ccc3c(c2)OCCO3)cc1,12.6%
26,O=S(=O)(NCC1CCCO1)c1cnc(Cl)c(Cl)c1 (stereo not given),1.68%
27,CCc1cccc(CC)c1NC(=O)COc1ccccc1C(=O)c1cc(C#N)c(=O)n(C2CCCCC2)c1,12.3%

row,Compound,activation
1,CCCCSc1nnc(-c2ccc(C)cc2)o1,115%
2,N=C1C(c2nc3ccccc3s2)=C(O)CN1NC(=O)c1ccc([N+](=O)[O-])cc1,150% (active)
3,COc1cccc(C(=O)Nc2ccc(NC(=O)c3ccco3)cn2)c1,25.8%
4,COCCNC(=S)Nc1cc(S(=O)(=O)N2CCOCC2)ccc1N1CCCCC1,21.7%
5,CC1CCCC(C)N1/N=C/c1ccccc1OC(F)F (stereo not given),5.03%
6,O=C(N/N=C/c1ccc(Cl)cc1)c1nc2ccc([N+](=O)[O-])cc2c(=O)[nH]1,5.49%
7,O=C(/C=C/c1ccccc1)c1ccoc1,0.93%
8,CN(C(=O)CSc1nncc2ccccc12)C1CCCCC1,56.8%
9,Cc1ccc(NC(=O)Nc2ccc3oc(C)nc3c2)cc1,145% (active)
10,O=C(/C=C/c1ccc(N2CCOCC2)cc1)c1ccccc1,140% (active)
11,CC[n+]1c(C)n(-c2ccccc2)c2ccc(NC(C)=O)cc21,19.1%
12,COc1ccc(C2=Nc3cc(C)ccc3OC2)cc1,151% (active)
13,COc1ccc(Sc2nc(-c3ccccc3)ncc2OC)cc1,-14%
14,CCCCN(C(=O)COc1ccc(NC(C)=O)cc1)C1CCS(=O)(=O)C1 (stereo not given),6.89%
15,CC(C)n1c(O)c(N=Nc2ccccn2)c2ccccc21,3.63%
16,Cc1ccc2nsnc2c1S(=O)(=O)N1CCCC1C(=O)O (stereo not given),-2.44%
17,Cc1ccc(Nc2nc(-c3ccc(O)cc3O)cs2)nc1,151% (active)
18,O=C(Nc1ccc2c(c1)OCCO2)C1CCCN(c2ncccn2)C1 (stereo not given),159% (active)
19,Cc1cc(=O)oc(C)c1C(=O)N1CCCCC1,-5.29%
20,Cn1nnc2cc(C(=O)NCCC3=CCCCC3)ccc21,174% (active)
21,O=C(Nc1ccc(N2CCN(C(=O)C3CC3)CC2)cc1)c1cccs1,-0.31%
22,CSc1ncccc1C(=O)Nc1nc2ccc(F)cc2s1,52.4%
23,O=C(Nc1ccc(Oc2ccccc2)cc1)c1ccco1,163% (active)
24,COc1ccc(-c2nc(-c3ccccc3)no2)c(OC)c1,139% (active)
25,COc1ccc(-c2nc3cc([N+](=O)[O-])ccc3o2)cc1OC,20.2%
26,CCC(C)NC(=O)Cn1nc(C(F)(F)F)c2c1CCC2 (stereo not given),-3.33%
27,O=C(Nc1cccc(S(=O)(=O)Nc2ccc(Cl)cc2)c1)c1ccc2c(c1)OCCO2,-20.6%

row,Compound,activation
1,COCc1nnc(NC(=O)c2ccc3c(c2)OCO3)s1,61.2%
2,COc1cc(OC)c(-n2cc(-c3ccc(Cl)cc3)[nH]c2=O)cc1Cl,-7.27%
3,O=C(NCCOc1ccccc1Cl)C(=O)Nc1ccccc1,0.2%
4,CCOC(=O)CSc1nnc(-c2ccc([N+](=O)[O-])cc2)o1,5.38%
5,CCOc1ccc(CN2CCN(Cc3ccon3)CC2CCO)cc1 (stereo not given),7.1%
6,CCCCOc1ccc(C(=O)NCC(=O)OCC(=O)N2CCN(S(=O)(=O)c3ccc(C)cc3C)CC2)cc1,-1.98%
7,CCOc1ccc2cc(C#N)c(SCC(=O)OC)nc2c1,159% (active)
8,COc1ccc(C(=O)NC2CCN(C(=S)Nc3ccccc3)CC2)cc1,-16.7%
9,O=C(Nc1ccc2nccnc2c1)c1ccco1,39.6%
10,CC(C)(C)CN1CCNC(=O)C1CC(=O)NC1Cc2ccccc2C1 (stereo not given),-10.9%
11,Cc1ccnc(NC(=O)c2ccc(NC(=O)c3ccco3)cc2)c1,79.3%
12,COc1cc(NC(=O)c2cccs2)ccc1NC(=O)c1ccccc1Cl,37.2%
13,COc1ccc(-c2nnc3ccc(SCc4ccccc4)nn23)cc1,-7.22%
14,OCC1(Cc2ccccc2)CCN(Cc2cc3ccccc3o2)CC1,-8.13%
15,CCOc1ccc2nc(NCCNS(=O)(=O)c3ccccc3)c(C#N)cc2c1,6.65%
16,NC1=NN(c2cccc(C(=O)O)c2)C(=O)C1,135% (active)
17,CC(=O)Nc1cccc(C(=O)Nc2nc(C)cs2)c1,30.8%
18,Clc1ccc(Nc2nc(-c3cccs3)cs2)nc1,135% (active)
19,CCC(=O)N(Cc1cc2ccccc2[nH]c1=O)c1ccc(OC)cc1,-4.49%
20,COc1ccccc1N1CCN(c2ccc([N+](=O)[O-])nc2)CC1,0.38%
21,CN1CCCC(OC(=O)COc2ccc(Br)cc2)C1 (stereo not given),3.06%
22,Cc1cc(NC(=O)CSc2nc3c(cc2C#N)CCCCC3)no1,191% (active)
23,CCC(C)NCC(=O)Nc1ccc([N+](=O)[O-])cc1C(=O)Nc1ccccc1F (stereo not given),-0.05%
24,c1csc(-c2nc(-c3ccncc3)no2)c1,55.4%
25,CC(C)N1CCC(NC(=O)Nc2ccccc2)CC1,15.8%
26,O=C(Cc1ccc(-c2ccccc2)cc1)NC(c1ccccc1)c1ccccc1,12.7%
27,CCCCOc1ccc(-c2nnc(-c3ccco3)o2)cc1,136% (active)

row,Compound,activation
1,COc1ccc2nc(NC(=O)c3ccc(Br)s3)sc2c1,136% (active)
2,COc1ccc(CCNc2nc(-c3cccc(NC(C)=O)c3)cs2)cc1OC,13%
3,O=C(NC1CC1)C1CCCN(C(=O)NC2CCCCC2)C1 (stereo not given),18.2%
4,O=C(c1cc(-c2ccccc2O)on1)N1CCCC1,102%
5,Cc1cc(C)c2nc(SCC(=O)N(C)C3CCS(=O)(=O)C3)cc(C)c2c1 (stereo not given),11.6%
6,NNC(=O)c1cnn(-c2ccccc2)c1C(F)(F)F,15.9%
7,O=C(Nc1cccc(Cl)c1N1CCOCC1)c1ccc2c(c1)OCCO2,12.9%
8,COc1cccc(CN(C)CC(=O)NCc2ccccc2Cl)c1OC,7.69%
9,Cc1cc(C)n(-c2ccc(C(=O)O)cc2[N+](=O)[O-])n1,-4.56%
10,O=C1C2C3C=CC(C3)C2C(=O)N1c1ccc(-c2nc3ccccc3c(=O)o2)cc1 (stereo not given),3.88%
11,C=CCNC(=S)N1CCN(CCN=Cc2c(C)[nH]n(-c3ccc([N+](=O)[O-])cc3)c2=O)CC1,1.34%
12,O=C(NNC(=O)c1ccc(Cl)cc1Cl)c1cccs1,59.2%
13,COc1cccc(/C=C/c2ccc3ccccc3n2)c1OC(C)=O,131%
14,O=C(CN1CCN(c2ccccn2)CC1)N1CCc2ccccc21,30.9%
15,Cc1ccc(S(=O)(=O)/N=C(/Nc2ccc3[nH]c(=O)[nH]c3c2)c2ccccc2)cc1,-13.5%
16,COc1ccc(-c2cn3ccsc3n2)cc1,135% (active)
17,CC1COc2ccccc2N1S(=O)(=O)c1ccccc1 (stereo not given),-2.45%
18,C=CCSc1nc2ccccc2[nH]1,15.8%
19,CCOc1ccc(Nc2nc(Cl)nc(N3CCN(c4ccc(OC)cc4)CC3)n2)cc1,-9.55%
20,O=C(/C=C/c1ccc(OCc2c(F)cccc2Cl)cc1)N1CCOCC1,12.2%
21,NC(=O)C1CCN(Cc2nc3c(Br)cc(Br)cc3c(=O)[nH]2)CC1,4.38%
22,COCCNc1nc(N)c([N+](=O)[O-])c(NCCO)n1,-12.7%
23,CCNc1nc(-c2cc3ccccc3o2)cs1,188% (active)
24,O=C(Nc1ccc2nc3n(c(=O)c2c1)CCCCC3)c1ccccc1Cl,22%
